# Compounds without any hit were thinned out: in the full panel of roughly 79,000, 15% have a hit. A number with no mark means an inactive call. Cut-off read from the data, not from the text of the source: active = growth inhibition above about 70%; inactive = the rest.
# Experiment: NCI Yeast Anticancer Drug Screen. Data for the rad50 strain (AID 155);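 note: 0% = growth of vehicle-only cultures of the same strain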
# Conditions: S. cerevisiae rad50 strain growth inhibition; at 50.0 µM; hits give high values
# Method in brief: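 Genetically altered yeast (DNA repair pathway); compound treatment; growth inhibition vs vehicle ctrl.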
row,Compound,growth inhibition [%]
1,CC(C)=NNc1ccc([N+](=O)[O-])cc1[N+](=O)[O-],35.1
2,CC1(C)Nc2cccc3c(N=Nc4ccc(N=Nc5ccccc5)c5ccccc45)ccc(c23)N1,-50.5
3,Nc1nc2c(c(-c3nc(N)nc4c3CCc3ccccc3-4)n1)CCc1ccccc1-2,-0.5
4,C#C[C@H]1CCCCCC1O (stereo partly drawn),13.1
5,O=C(O)CCC(NC(=O)OCc1ccccc1)C(=O)O (stereo not drawn),-4.05
6,CCOC(=O)C(=O)C=P(c1ccccc1)(c1ccccc1)c1ccccc1,-29.5
7,N#CCc1ccc([N+](=O)[O-])cc1,-14.2
8,Cc1cc2nc(CC(=O)c3ccccc3)c(=O)[nH]c2cc1C,15.7
9,Oc1ccccc1O,11.7
10,CC(=O)Nc1c(C)cc(C)cc1C,0.3
11,N#Cc1ccc(OC(=O)Nc2ccc(Cl)c(Cl)c2)cc1,-7.65
12,CC(C)C(C#N)(C(C)C)C(C)C,23.3
13,CN(C)/N=C/c1ccccc1O,1
14,COc1cc([C@@H]2c3cc4c(cc3[C@H](O)[C@H]3COC(=O)[C@H]23)OCO4)cc(OC)c1OC,-4.8
15,Cc1ccc(/C(C#N)=C/c2ccc3c(c2)OCO3)cc1,23.6
16,COC(=O)/C=C/C(=O)NC(N)=O,-19.6
17,COc1cc2c(cc1O)CC[C@@H]1C2CC[C@@]2(C)C1CC[C@@H]2O (stereo partly drawn),-11.6
18,COc1ccc2c(c1)CCc1c-2n[nH]c1-c1[nH]nc2c1CCc1cc(OC)ccc1-2,0.5
19,C/C(=N/NC(N)=O)c1ccco1,1.1

row,Compound,growth inhibition [%]
1,c1cc2cccc3c4cccc5cccc(c(c1)c23)c54,-18.9
2,S=C(Nc1ccccc1)N1CCCCC1,-2.8
3,COc1ccc(C)cc1OC,26.3
4,CCN(CC)C(=O)/C=C(/C)c1ccccc1,-12.6
5,O=C(N/N=C/c1ccccc1O)Nc1nn[nH]n1,-15.8
6,CSC(=N\N=C\c1ccc(N(C)C)cc1)/N=C/N(C)C,-4.3
7,CC(=O)Nc1ccc(NC(C)=O)c2c1C(=O)c1ccccc1C2=O,5.55
8,O=C(Nc1ccccc1C(=O)NCC1CC1)c1cccs1,-13.1
9,O=C(Cc1nc2ccc([N+](=O)[O-])cc2nc1CC(=O)c1cccnc1)c1cccnc1,14.3
10,CSc1[nH]c(=O)ncc1F,4.15
11,O=c1[nH]n(-c2ccccc2)c(=O)cc1Cl,-0.9
12,COc1ccc(-c2cc(-c3cc(-c4ccc(OC)cc4)nc(N)n3)nc(N)n2)cc1,-13
13,NC(=O)c1ccc(N=C(N)N=C(N)N)cc1,7.3
14,OCCN1CCOCC1,31.9
15,CC(=O)OCC1CCCO1 (stereo not drawn),-24.9
16,CCCCNC(=O)C(=O)NCCCC,10.8
17,CCOC(=O)/C(C#N)=C/c1cccc(C)c1,-19.4
18,O=C(O)CNC(=O)c1ccccc1,-46
19,c1ccc(CN2COc3c(ccc4c3OCN(Cc3ccccc3)C4)C2)cc1,7.4

# Source: PubChem BioAssay (NCI)
